Bioassay records: PubChem, Buhrlage Lab, Dana-Farber Cancer Institute and Novartis Institutes for BioMedical Research (Cambridge, Mass)
Shown are actives, neighbours in structure and some others; about 11% of the full set was active somewhere.
USP30 block – blocks human USP30 ubiquitin-rhodamine cleavage; Q70CQ3; purified USP30, Ub-rhodamine cleavage fluorescence; inhibition, % at 25 µM; hit rate 5.3% among 47,000; AID 1645860
USP28 block – blocks human USP28 ubiquitin-rhodamine cleavage; Q96RU2; purified USP28, Ub-rhodamine cleavage fluorescence, 30 min; inhibition, % at 25 µM; hit rate 3% among 47,000
USP17 block – human USP17-like deubiquitinase inhibition. purified USP17, Ub-rhodamine cleavage fluorescence, 3 h. inhibition, % at 50 µM. hit rate 6.5% among 47,000
Target sequence (A8MUK1 whole entry, looked up): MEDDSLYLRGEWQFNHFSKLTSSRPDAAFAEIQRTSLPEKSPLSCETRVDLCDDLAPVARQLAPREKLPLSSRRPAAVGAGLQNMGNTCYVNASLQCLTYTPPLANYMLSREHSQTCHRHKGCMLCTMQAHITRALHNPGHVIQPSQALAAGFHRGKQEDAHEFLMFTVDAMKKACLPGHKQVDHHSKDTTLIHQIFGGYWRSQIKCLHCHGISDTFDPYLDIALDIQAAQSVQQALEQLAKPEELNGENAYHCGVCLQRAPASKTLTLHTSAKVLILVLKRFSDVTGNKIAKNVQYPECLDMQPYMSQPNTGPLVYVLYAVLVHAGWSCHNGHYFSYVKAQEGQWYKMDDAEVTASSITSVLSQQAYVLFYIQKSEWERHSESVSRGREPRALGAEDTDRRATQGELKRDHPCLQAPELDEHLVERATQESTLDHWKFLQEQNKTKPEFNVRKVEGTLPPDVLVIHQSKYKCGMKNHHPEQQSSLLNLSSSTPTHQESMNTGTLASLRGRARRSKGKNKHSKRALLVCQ
Starred values were filed as active, the others as inactive. Rule as the data show it: active = inhibition above about 30%; inactive = the rest.

For Cc1cc(OCCC(C)C)n2nc(C3CCOCC3)cc2n1 the results were USP30 block 2, USP28 block 5 and USP17 block -3.
Screening COc1cc(OC)cc(C(=O)NCc2[nH]nc3ccccc23)c1 returned USP30 block 19, USP28 block 31* and USP17 block 9.
For O=C(CCCc1c[nH]c2ccccc12)Nc1ccc2c(c1)OCCO2 the results were USP30 block -20, USP28 block 75* and USP17 block -35.
Screening CC(C)c1cc2c(c(O)c1O)[C@@]13CCCC(C)(C)[C@@H]1C[C@@H]2OC3=O returned USP30 block 11, USP28 block 33* and USP17 block 74*.
Screening COc1ccccc1NS(=O)(=O)c1cccc(NC(=O)CCOc2ccccc2)c1 returned USP30 block 16, USP28 block -74 and USP17 block 10.
Cc1ccc(-n2nc(C)c3c2NC(=O)CC3C(=O)c2ccc(O)cc2)cc1C (centres undefined) was read as USP30 block 0, USP28 block 8 and USP17 block 10.
Cc1nn(-c2ccccc2)c2sc(-c3noc(C4CC4)n3)cc12 was read as USP30 block -59, USP28 block -16 and USP17 block -18.
CN(C)C(=O)[C@@H]1C[C@@H]2CN(C(=O)Nc3ccccn3)CCN2[C@@]12C(=O)N(C)c1ccccc12 was read as USP30 block 3, USP28 block -3 and USP17 block -2.
`CCc1cccc(NC(=O)CCc2nc3c(C)nn(-c4ccccc4)c3n(C)c2=O)c1` gave USP30 block -7, USP28 block -4 and USP17 block 48*.
Screening O=C(NC1CCCCC1)C1CCN(c2ccc(N3CCCCC3)nn2)CC1 returned USP30 block 9, USP28 block 1 and USP17 block 0.
Cc1ccc2cc(CNCCN3CCOCC3)c(=O)[nH]c2c1 was read as USP17 block -16.
Cc1cnn(CC2CCCN2Cc2nnc(C3CC3)n2C)c1 (centres undefined) was read as USP30 block -40, USP28 block -6 and USP17 block -3.
For COc1ccc(-c2cc(C(=O)NC3CCCc4ccccc43)[nH]n2)cc1 (centres undefined) the results were USP30 block 25 and USP28 block 28.
Screening O=C(CC(c1ccccc1)c1ccccc1)NCc1ccccc1F returned USP30 block 17, USP28 block -3 and USP17 block 3.
Screening COc1ccc(C(C(=O)NC2CCCC2)N(CC2CCCO2)C(=O)c2ccc(-c3ccccc3)[nH]2)cc1 (centres undefined) returned USP30 block 30, USP28 block 11 and USP17 block 0.
`COc1ccccc1OCC(=O)NCc1cc(-c2ccc(F)cc2)on1` gave USP30 block -22, USP28 block 0 and USP17 block -6.
For Cc1cccc(NC(=O)N2CCCn3nnc(CN4CCCCC4)c3C2)c1 the results were USP30 block -9, USP28 block -5 and USP17 block 1.
For COc1ccc(NC(=O)c2ccc(Nc3cc(C)nc4ncnn34)cc2)cc1 the results were USP30 block 5, USP28 block 28 and USP17 block -9.
`CCOc1ccc(NC(=O)Cn2cc(-c3ccccc3)c3ncn(CC)c(=O)c32)cc1` gave USP30 block -20, USP28 block -6 and USP17 block 25.
For Cc1cc(O)cc2cc3c(c(O)c12)C(=O)CCC3O (centres undefined) the results were USP30 block -89, USP28 block -3 and USP17 block 51*.
For CCc1cccc(NC(=O)c2nc3ccccc3n(C)c2=O)c1 the results were USP30 block 86*, USP28 block 48* and USP17 block 58*.
`COc1cc(C(=O)N(Cc2cc(=O)[nH]c3ccccc23)C(C)C)cc(OC)c1OC` gave USP30 block 31*, USP28 block 14 and USP17 block 19.
For N#C/C(=C(/c1ccccc1)c1ccccc1Cl)c1ccccc1 the results were USP30 block 22, USP28 block 6 and USP17 block 21.
Screening Cc1ccc(NS(=O)(=O)c2cc(C(=O)N3CCCC3)n(C)c2C)cc1C returned USP30 block 18, USP28 block 10 and USP17 block 1.
For O=C(Cn1c(SCCOc2ccccc2)nc2ccccc21)N1CCCCC1 the results were USP30 block 17, USP28 block 12 and USP17 block 7.
For O=C(Oc1ccc(-c2nccc(-c3ccccn3)n2)cc1)c1ccco1 the results were USP30 block -1, USP28 block -3 and USP17 block 4.
COc1cccc(NC(=O)CN2C(=O)C(O)(c3ccccc3)c3ccccc32)c1 (centres undefined) was read as USP30 block 6, USP28 block 18 and USP17 block 9.
